# This is a sample that favours compounds with a hit; in the whole collection about 10% have one here.
# CtBP-E1A blk – qHTS Assay for Inhibitors of the CtBP/E1A Interaction; 340,000 compounds, 0.49% hits; AlphaScreen GST-E1A/His-CtBP binding, 1536-well; active compounds read low; CtBP / adenovirus E1A interaction (AlphaScreen); activity change, % (no concentration beside the values); AID 651724, 2012; in the data active = activity change below about -65%; inconclusive = mostly about -30% to -63%; note: % is set by controls: 0 for no effect and ±100 for the full control effect
#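 Homogeneous bead-based format: GST-tagged E1A captured on glutathione donor beads, His-tagged CtBP on nickel acceptor beads; compounds precede bead addition by 2 h at 37 °C.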
# HP1b binding inh – HTS for Inhibitors of HP1-beta Chromodomain Interactions with Methylated Histone Tails. AID 540317, 2011. AlphaScreen HP1-beta / biotin-H3K9me3 peptide binding. Chromobox protein homolog 1 (Homo sapiens), P83916. Potency, µM (series often up to 114 µM), inactives show top-dose activity change, negative = inhibition, actives largely listed as inhibitors. 390,000 compounds, 0.56% hits; note: potency is the fitted concentration of half-maximal effect; nearly all actives have a fitted effect of over 70% in size
#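 AlphaScreen: HP1-beta (50 nM) preformed 30 min with biotin-H3(1-18)K9me3 peptide (50 nM) in PBS pH 7.4, 0.01% Tween-20. Compound added for 30 min at RT, then streptavidin donor/nickel chelate acceptor beads (10 ug/mL) for 30 min.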
# JMJD2A Tudor – qHTS Assay for Inhibitors of JMJD2A-Tudor Domain; AlphaScreen JMJD2A-Tudor / H3K4me3 peptide binding; Potency, µM (top dose mostly 114 µM), inactives show at the highest dose activity change, negative = inhibition, hits mostly inhibitors; 390,000 compounds, 4.4% hits; note: potency is the fitted concentration of half-maximal effect; % is set by controls: 0 for no effect and ±100 for the full control effect; nearly all actives have a fitted effect of over 50% in size
# Target sequence (O75164 whole entry, looked up, the tested form may be a part): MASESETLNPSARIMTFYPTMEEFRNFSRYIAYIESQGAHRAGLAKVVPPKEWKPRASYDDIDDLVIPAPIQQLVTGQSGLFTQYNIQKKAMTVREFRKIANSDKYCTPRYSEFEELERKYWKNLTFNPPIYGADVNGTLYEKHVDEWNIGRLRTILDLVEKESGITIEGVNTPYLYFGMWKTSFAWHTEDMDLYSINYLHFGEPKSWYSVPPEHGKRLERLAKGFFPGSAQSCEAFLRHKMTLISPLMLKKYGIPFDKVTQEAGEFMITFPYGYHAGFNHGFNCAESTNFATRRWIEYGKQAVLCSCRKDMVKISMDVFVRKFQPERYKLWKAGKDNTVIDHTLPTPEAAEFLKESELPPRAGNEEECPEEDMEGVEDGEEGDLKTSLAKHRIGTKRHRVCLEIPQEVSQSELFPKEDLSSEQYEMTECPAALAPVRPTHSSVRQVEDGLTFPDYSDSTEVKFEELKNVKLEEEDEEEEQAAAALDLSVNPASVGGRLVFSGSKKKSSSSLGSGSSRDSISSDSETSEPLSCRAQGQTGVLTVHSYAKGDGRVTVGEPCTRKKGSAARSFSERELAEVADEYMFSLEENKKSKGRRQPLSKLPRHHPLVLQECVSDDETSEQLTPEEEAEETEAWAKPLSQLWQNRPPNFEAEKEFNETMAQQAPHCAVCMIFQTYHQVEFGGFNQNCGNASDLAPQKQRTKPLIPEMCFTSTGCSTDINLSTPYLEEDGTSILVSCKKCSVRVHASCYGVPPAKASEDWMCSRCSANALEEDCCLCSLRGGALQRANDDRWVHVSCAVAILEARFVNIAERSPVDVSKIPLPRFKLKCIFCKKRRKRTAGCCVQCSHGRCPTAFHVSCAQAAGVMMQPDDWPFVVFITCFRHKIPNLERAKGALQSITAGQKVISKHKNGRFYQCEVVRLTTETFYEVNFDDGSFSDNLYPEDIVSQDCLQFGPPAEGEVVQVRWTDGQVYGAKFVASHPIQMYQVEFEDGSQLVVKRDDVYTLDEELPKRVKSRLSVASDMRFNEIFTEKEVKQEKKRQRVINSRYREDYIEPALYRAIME
# G9a block – qHTS Assay for Inhibitors of Histone Lysine Methyltransferase G9a | G9a H3K9 monomethylation, AlphaScreen, 2 h | Histone-lysine N-methyltransferase EHMT2 (Homo sapiens), Q96KQ7 | 350,000 compounds, 8.8% hits | Potency, µM (doses to about 102 µM), inactives show at the top dose activity, negative = inhibition, usual class: inhibitors; note: potency is the fitted concentration of half-maximal effect; % is set by controls: 0 for no effect and ±100 for the full control effect; nearly all actives have a fitted effect of over 75% in size
#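 Compounds were preincubated with 20 nM G9a for 15 min, after which biotinylated H3K9 peptide (500 nM) and SAM (20 uM) started a 2 h room-temperature reaction. Monomethylated product was quantified by antibody-based AlphaScreen chemiluminescence.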
# Six1-Eya2 inh – qHTS Assay for Inhibitors of the Six1/Eya2 Interaction. activity change, % (concentration not given with the values). Homeobox protein SIX1 (Homo sapiens) + Protein phosphatase EYA2 (Homo sapiens), …. AlphaScreen GST-Six1/His-Eya2 binding, biochemical; active compounds read low. 360,000 compounds, 0.56% hits; in the data active = activity change below about -65%; inconclusive = mostly about -30% to -63%; note: % is set by controls: 0 for no effect and ±100 for the full control effect
#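 Homogeneous AlphaScreen proximity assay pairing GST-Six1 with His-tagged Eya2 (added as 5X mix: 250 nM and 500 nM) in 50 mM Tris pH 8.0, 300 mM NaCl, 1 mM TCEP. Glutathione donor and nickel acceptor beads; 1 h, 37 °C, dark.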
# BAZ2B block – qHTS Assay for Inhibitors of BAZ2B; Bromodomain adjacent to zinc finger domain protein 2B (Homo sapiens), Q9UIF8; AlphaScreen BAZ2B-H3K14Ac peptide displacement; Potency, µM (highest dose often 114 µM), without a hit: at the highest dose activity change, negative = inhibition, usual class: inhibitors; 360,000 compounds, 4.4% hits; AID 504333, 2011; note: potency is the fitted concentration of half-maximal effect; % is set by controls: 0 for no effect and ±100 for the full control effect; nearly all actives have a fitted effect of over 60% in size
#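 In this displacement format the biotinylated H3(5-23) peptide acetylated at Lys14 serves as ligand at 50 nM, with BAZ2B at 50 nM in PBS pH 7.4 containing 0.01% Tween-20. Donor and acceptor beads are 10 ug/mL final.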
# Starred values were filed as active, the others as inactive; ? = inconclusive; . = no result shown; ! = a repeat was not active; [ ] = remark or other dose. Unless noted, calls come from the whole dose curve; as a rule, active = well fitted inhibition curve with a large enough effect; inconclusive = small, poorly fitted or top-dose-only effect; inactive = no such curve, though single readings can be large or run the other way.
SMILES,CtBP-E1A blk,HP1b binding inh,JMJD2A Tudor,G9a block,Six1-Eya2 inh,BAZ2B block
O=S(=O)(c1ccc(-c2n[nH]c(=S)o2)cc1)N1CCCCC1,-19,?,-17%,11µM*,2,?
CC(CN1CC(=O)NC(=O)C1)N1CC(=O)NC(=O)C1 (centres undefined),1,.,.,2.8µM*,1,.
O=C(CSc1nc2ccc(Nc3nc(N4CCOCC4)nc(N4CCOCC4)n3)cc2s1)N1CCOCC1,2,21%,-15%,6%[59 µM],-1,0%
CCCCN(C)CCn1c(=S)[nH]c2ncccc2c1=O,-4,-12%,?,50µM*,5,3%
Nc1cc(Br)c(N)c(Br)c1,-1,-4%,-15%,50µM*,-3,-32%
COc1ccc(C(=O)Nc2ccccc2N2CCCC2)cc1S(=O)(=O)N1CCOCC1,-6,2%,-29%,10µM*,0,2%
CC[C@H](CO)Oc1cc(NCc2ccc(Cl)c(Cl)c2)c2ncn(C(C)C)c2c1,-19,-15%,32µM*,.,-19,.
COc1cc(/C=N/NC(=O)C(N)=O)cc(OC)c1O,-10,29%,-12%,?,0,-2%
Cc1ccc(CNC(=O)c2oc3ccc(S(=O)(=O)N4CCC(C)CC4)cc3c2C)cc1,.,-26%,3%,-4%[59 µM],.,4%
COc1ccccc1N1CCN(CCCOc2ccc(F)cc2)CC1,-2,?,2.2µM*,8.9µM*,-9,?
O=C(CCCCCNc1nc(=S)[nH]c2ccccc12)NCCc1ccc(Cl)cc1,-13,34%,-13%,29%,?,-2%
CCCOc1ccc(N)cc1N,-15,?,56µM*,5µM*,-13,28µM*
Cc1cc(C)n2nc(S(=O)(=O)NC(C)(C)C)nc2n1,0,3%,-9%,-33%,1,.
COc1ccc(CNC(=O)c2ccc(CNS(=O)(=O)c3ccc(F)cc3)cc2)cc1,.,27%,-15%,-6%[59 µM],.,4%
NC(=O)CSc1nnc(-c2ccco2)n1-c1ccc(F)cc1,-6,.,.,.,7,.
NNc1nc2c(F)cccc2s1,-6,?,89µM*,?,-15,50µM*
COC(=O)C1=C(C)N(C)C(=O)/C1=C\c1ccco1,-2,-7%,-22%,-8%[59 µM],-3,?
Cc1cccc(NC(=O)COC(=O)c2cccc3c2C(=O)c2ccccc2C3=O)c1C,-6,?,?,16%[59 µM],-65*,?
CNc1cc(-c2cnn(CC(C)C)c2)ncn1,2,.,.,.,0,.
CCOC(=O)N1CCC(N2C(=O)c3ccccc3C2Nc2ccc(S(=O)(=O)N3CCCCC3)cc2)CC1 (centres undefined),.,.,.,40µM*,.,-6%
N=c1n(CC(=O)c2ccc([N+](=O)[O-])cc2)c2ccccc2n1Cc1ccccc1,-1,6%,-19%,45µM*,-6,?
O=C(OCC(=O)N(Cc1ccccc1)Cc1ccccc1)c1ccccc1NCCO,21,72%,16%,40µM*,2,6%
COc1ccc(-c2cc(C(F)(F)F)nc(SCC(=O)N(C)Cc3cn(C)nc3C)n2)cc1OC,1,25%,-13%,?,-7,-28%
CCN(CC)S(=O)(=O)c1ccc(N2CCCCC2)c(NC(=O)C2=COCCO2)c1,-7,2%,-21%,-30%,-3,7%
C=CCC(CC=C)(CNC(=O)C(=O)Nc1ccc(C)cc1)c1ccccc1,.,44%,4%,-5%[59 µM],.,2%

# Screens as filed in PubChem.
